DRD3 agonist = activates the human D3 dopamine receptor; P35462; D3R DiscoveRx beta-arrestin cells, luminescence, 90 min; max activation, %; actives 0.58% (n = 410,000); AID 652048; in the data active = max activation above about 30%; also: 0% is about no effect
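Agonist-mode cell screen: cells plated at 1500/well and incubated overnight at 37 °C, then exposed to library compounds for 90 min at 37 °C. Detection reagent was added for 30–60 min at room temperature, and luminescence was read.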
PTHR1 ag = PTHR1 (human) receptor agonism. Q03431. HEK293 GP2 PTHR1 cells, GloSensor cAMP luminescence, 1 h. Potency, µM (top dose mostly 115 µM), for the others: top-dose activation, most hits filed as activators. actives 0.075% (n = 410,000). AID 743266; also: potency is read from the fitted curve at half-maximal effect; nearly all actives have a fitted effect of over 55% in size
Target sequence (Q03431 whole entry, looked up): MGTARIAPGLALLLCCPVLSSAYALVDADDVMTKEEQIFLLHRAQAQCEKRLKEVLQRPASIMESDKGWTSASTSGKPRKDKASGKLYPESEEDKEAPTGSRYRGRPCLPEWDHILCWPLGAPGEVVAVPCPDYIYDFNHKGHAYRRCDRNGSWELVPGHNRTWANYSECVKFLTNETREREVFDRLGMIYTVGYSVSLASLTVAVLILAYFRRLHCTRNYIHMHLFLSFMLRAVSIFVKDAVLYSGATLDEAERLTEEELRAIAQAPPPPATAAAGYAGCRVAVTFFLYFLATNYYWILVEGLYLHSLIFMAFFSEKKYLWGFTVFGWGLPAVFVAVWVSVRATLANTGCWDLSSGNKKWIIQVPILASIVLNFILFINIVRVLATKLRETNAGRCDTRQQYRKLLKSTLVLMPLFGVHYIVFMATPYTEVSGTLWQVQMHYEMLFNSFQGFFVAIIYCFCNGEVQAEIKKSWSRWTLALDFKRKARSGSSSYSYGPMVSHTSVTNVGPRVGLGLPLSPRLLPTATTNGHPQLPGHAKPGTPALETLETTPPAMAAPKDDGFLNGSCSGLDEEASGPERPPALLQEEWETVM
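HEK-293-derived GP2 cells expressing PTHR1 and a GloSensor cAMP reporter, 3,000/well, plated overnight, given luciferin plus IBMX (each 0.5 mM as added) for 1 h at 37 °C, then compound for 1 h at 37 °C. Luminescence was read after 15 min at room temperature.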
D3 antag = antagonists of human D3 dopamine receptor. P35462. D3R cells, DiscoveRx beta-arrestin luminescence, antagonist mode; stronger effect = lower value. max response, negative = inhibition, %. actives 2.5% (n = 360,000). AID 652054; in the data active = max response below about -50%; inconclusive = no clear call, values can overlap the other calls; also: % is scaled to controls: 0 for no effect and ±100 for the full control effect
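Cells expressing the human receptor were seeded at 1500 cells/well, incubated overnight at 37 degrees C in 5% CO2, then exposed to library compounds with dopamine controls for 90 minutes at 37 degrees C before luminescent detection.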
BRCA1 expr up = activators of BRCA1 expression; MCF7-BRCA1-FFLuc reporter, luminescence, 48 h; response scale: scaled: vehicle 0%, 10 µM genistein 100%; Potency, µM (doses to about 46.1 µM), for inactives: at the highest dose activation, hits mostly activators; actives 1.1% (n = 380,000); also: potency is read from the fitted curve at half-maximal effect; nearly all actives have a fitted effect of over 80% in size
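Compounds are tested at multiple concentrations on MCF7 BRCA1-luciferase reporter cells seeded at 2000 per well; after 48 h, a single luminescence end-point is taken and curves fitted to the normalized data.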
RGS4 inhibitor = human RGS4 inhibition; Transcreener GDP fluorescence polarization, RGS4-accelerated GTP hydrolysis; P49798; AID 504845; actives 0.039% (n = 390,000); Potency, µM (highest dose often 114 µM), inactives show at the highest dose activity change, negative = inhibition, usual class: inhibitors; also: potency is read from the fitted curve at half-maximal effect; % is scaled to controls: 0 for no effect and ±100 for the full control effect; nearly all actives have a fitted effect of over 75% in size
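MLSMR compounds (23 nl, pin-transferred) preincubated 10 min at room temperature with a 500nM (2x) first reagent, then RGS4 at 900nM (2x) plus Transcreener GDP mix added; fluorescence polarization (620/688 nm) read before and after 90 min at 30 °C.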
B2AR arrestin = beta2AR (human) beta-arrestin recruitment activity; P07550; beta-arrestin recruitment to beta2AR, cell-based reporter; Potency, µM (highest dose often 46.1 µM), for inactives: at the top dose activation, hits mostly activators; actives 0.02% (n = 330,000); AID 492947;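 also: potency is read from the fitted curve at half-maximal effect; 0% = DMSO controls and full agonism = EC100 isoproterenol or metaproterenol; nearly all actives have a fitted effect of over 65% in size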
Numbers without * were called inactive; ! = not confirmed by another sample; [ ] = another dose, or the depositor's remark. Hits are enriched below; roughly 3.7% of the tested compounds scored in any of these assays. Unless noted, calls follow the shape of the dose curve; as a rule, active = well fitted curve in the direction sought with a large enough effect; inconclusive = small, poorly fitted or top-dose-only effect, or another doubt; inactive = no such curve, though single readings can be large; an effect the other way counts as inactive or inconclusive.

`S=c1[nH]cc(-c2ccccc2)n1-c1ccccc1` gave DRD3 agonist -2, PTHR1 ag -35%, D3 antag -7, BRCA1 expr up -5%, RGS4 inhibitor inconclusive and B2AR arrestin 0%.
Screening COc1ccc(N2CCN(C(=O)NCc3noc4ccccc34)CC2)cc1 returned DRD3 agonist -2, PTHR1 ag 20% and RGS4 inhibitor 4%.
Screening COc1ccc(CCC(C)NCc2ccc(Cl)c(Cl)c2)cc1 (stereo not given) returned DRD3 agonist -17, PTHR1 ag -4%, D3 antag -55*, BRCA1 expr up 2%, RGS4 inhibitor 5% and B2AR arrestin 0%.
Screening COc1ccccc1C1CCN(Cc2cccc(C(=O)N3CCC(O)CC3)c2)CC1 returned DRD3 agonist -3, PTHR1 ag inactive, D3 antag -110*, BRCA1 expr up -1%, RGS4 inhibitor 12% and B2AR arrestin 0%.
For N#Cc1ccc(C(=O)NC23CC4CC(CC(C4)C2)C3)cc1 the results were DRD3 agonist -7, PTHR1 ag inactive, D3 antag 1, BRCA1 expr up -8%, RGS4 inhibitor -32% and B2AR arrestin 0%.
Screening COc1ccccc1C(NC(=O)C1CCN(CCOc2ccc(Cl)cc2)CC1)c1ccccn1 (stereo not given) returned DRD3 agonist -8, PTHR1 ag -39%, D3 antag -78* and BRCA1 expr up -6%.
`Cc1cc(Cl)ccc1OCC(=O)N1CCC(c2nc3ccccc3s2)CC1` gave DRD3 agonist 6, PTHR1 ag -41% and RGS4 inhibitor -1%.
Screening COc1ccc(CCC(=O)Nc2sccc2C#N)cc1 returned DRD3 agonist -2, PTHR1 ag -13%, D3 antag -7, BRCA1 expr up 11µM*, RGS4 inhibitor -10% and B2AR arrestin 0%.
Screening COc1ccc(C(=O)N2CCC(N3CCN(c4ccccc4)CC3)CC2)cc1OC returned DRD3 agonist 3, PTHR1 ag -15%, D3 antag inconclusive, BRCA1 expr up 4%, RGS4 inhibitor 18% and B2AR arrestin 0%.
For O=S(=O)(CCNCc1cccs1)c1ccc(Cl)cc1 the results were DRD3 agonist -4, PTHR1 ag -4%, D3 antag 7, BRCA1 expr up 3%, RGS4 inhibitor 4% and B2AR arrestin 0%.
For COc1ccccc1NC(=S)NNC(=O)c1ccccc1 the results were DRD3 agonist 0, PTHR1 ag -27%[57.5 µM], D3 antag -72*, BRCA1 expr up 31% and RGS4 inhibitor -21%.
Screening CN(C)C(=O)c1ccc(NC(=O)CN2C(=O)NC3(CCCc4ccccc43)C2=O)cc1 (stereo not given) returned DRD3 agonist -6, PTHR1 ag -22%, D3 antag 2, BRCA1 expr up -9%, RGS4 inhibitor 2% and B2AR arrestin 0%.
For Cc1ccc(C)c(N2CCN(CCCNC(=O)c3ccc4nc(CCc5ccccc5)oc4c3)CC2)c1 the results were DRD3 agonist -20, PTHR1 ag 0% and RGS4 inhibitor 8%.
OC(c1ccc(F)cc1)c1ncc(-c2ccccc2Cl)[nH]1 (stereo not given) was read as DRD3 agonist 2, PTHR1 ag -20%, D3 antag 6 and BRCA1 expr up 11µM*.
`CN(C)S(=O)(=O)c1cc(NC(=O)CN2CCN(c3ccccc3F)CC2)ccc1Cl` gave DRD3 agonist 49*, PTHR1 ag -18%, D3 antag -7, BRCA1 expr up -17%, RGS4 inhibitor 21% and B2AR arrestin 0%.
O=C1C(Cc2ccccc2)Nc2ncnc(N3CCOCC3)c2N1Cc1ccc(Cl)cc1 (stereo not given) was read as DRD3 agonist -38, PTHR1 ag -6%, D3 antag -102*!, BRCA1 expr up -17%, RGS4 inhibitor inconclusive and B2AR arrestin 0%.
